Screens deposited in PubChem BioAssay by several laboratories.
E coli Lon inh = inhibitors of E. coli Lon protease | actives 0.42% (n = 360,000) | P0A9M0 | AID 602123 | purified E. coli Lon protease, fluorescence polarization | inhibition, % at 7.94 µM; in the data active = inhibition above about 13%, passing the limit was not always enough;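 also: 0% = enzyme with probe and DMSO and 100% = no enzyme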
Target sequence (P0A9M0 whole entry, looked up): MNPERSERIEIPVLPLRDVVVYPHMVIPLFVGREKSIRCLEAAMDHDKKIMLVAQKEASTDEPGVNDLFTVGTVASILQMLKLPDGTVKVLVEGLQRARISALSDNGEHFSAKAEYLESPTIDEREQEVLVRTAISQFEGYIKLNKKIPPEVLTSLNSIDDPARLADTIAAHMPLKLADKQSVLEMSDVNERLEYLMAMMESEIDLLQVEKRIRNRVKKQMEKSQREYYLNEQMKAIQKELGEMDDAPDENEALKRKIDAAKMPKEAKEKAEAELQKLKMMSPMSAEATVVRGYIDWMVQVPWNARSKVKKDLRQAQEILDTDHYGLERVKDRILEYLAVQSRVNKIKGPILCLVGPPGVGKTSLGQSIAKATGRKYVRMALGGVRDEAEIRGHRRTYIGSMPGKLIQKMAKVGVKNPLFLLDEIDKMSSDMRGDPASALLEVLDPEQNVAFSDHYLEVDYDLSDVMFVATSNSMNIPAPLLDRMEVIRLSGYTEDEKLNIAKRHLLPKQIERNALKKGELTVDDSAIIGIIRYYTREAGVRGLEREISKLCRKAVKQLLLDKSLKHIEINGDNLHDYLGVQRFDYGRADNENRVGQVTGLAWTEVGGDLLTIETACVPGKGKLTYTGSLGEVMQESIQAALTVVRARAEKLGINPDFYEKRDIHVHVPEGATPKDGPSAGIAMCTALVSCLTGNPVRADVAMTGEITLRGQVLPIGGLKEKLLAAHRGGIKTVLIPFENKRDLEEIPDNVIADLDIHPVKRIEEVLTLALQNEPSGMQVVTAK
LANA DNA inh = inhibitors of KSHV LANA C-terminal domain DNA binding | MBP-C-LANA/FAM-LBS DNA binding, fluorescence polarization | inhibition, % at 9 µM | actives 0.078% (n = 340,000) | AID 504423;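 active = highest replicate inhibition at or above 60% at 9 µM, even if other replicates fall short; inactive = all replicates below 60% inhibition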;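 also: 0% = neutral control wells and 100% = 4 µM acridine orange control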
Keap1-Nrf2 PPI = Keap1-Nrf2 (human) interaction inhibition | Q14145 | Keap1 Kelch-Nrf2 peptide fluorescence polarization, 1536-well | inhibition, % at 9.4 µM | actives 0.15% (n = 340,000); in the data active = inhibition above about 12%;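 also: human Keap1 Kelch domain with fluorescein labeled Nrf2 9mer peptide probe; 0% = neutral control wells and 100% = peptide positive control; higher means more block of Keap1 binding to Nrf2 peptide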
RTF Ca sens act = increases calcium sensitivity of human cardiac regulated thin filaments; P19429+P45379; IANBD-labeled TnC RTF fluorescence at EC20 calcium; 0% EC20 calcium, 100% full calcium; activation, % at 7.2 µM; actives 0.24% (n = 340,000);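 active = activation above the mean over all tested compounds plus 3 SD, cut at about 30% in these data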;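 also: rise in fluorescence read as greater calcium sensitivity of cardiac thin filaments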
RTF Ca sens inh = cardiac RTF calcium desensitization; P19429+P45379; IANBD-labeled cardiac RTF, Ca2+ fluorescence; actives 0.12% (n = 340,000); inhibition, % at 7.15 µM;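 active = inhibition above the mean inhibition of all tested compounds plus 3 SD, cut at about 17% in these data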;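 also: assay run at fixed EC70 calcium of 1.6 mM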
* hit, by the source's call; i = inactive; nt = no result given; + = active, no number. In the library only some 0.82% were active in any assay of this set; here they are far more common.

SMILES	E coli Lon inh	LANA DNA inh	Keap1-Nrf2 PPI	RTF Ca sens act	RTF Ca sens inh
CCOC(=O)[C@]12CCCC=C1N(Cc1ccc3c(c1)OCO3)C(=O)[C@H](CC(=O)N1CCCC1)C2	-3	nt	nt	nt	nt
CC12CCC(=O)C=C1C(F)CC1C2C(O)CC2(C)C1CCC2(O)C(=O)CO (stereo not given)	3	4	3	8	-2
CS(=O)(=O)c1ccc(Cl)c(NC(=O)COC(=O)c2ccc(F)cc2Cl)c1	6	71*	1	1	-5
C/C(=N\NC(=O)c1cc2c(s1)CCC(C)C2)c1ccc[nH]1 (stereo not given)	-15	29	-145	37*	-29
CCN1/C(=C/C=C2/SC(=Nc3cccc4ncccc34)N(C)C2=O)Sc2ccccc21	-146	2	0	41*	-28
N=c1n(Cc2ccccc2)c2ccccc2n1CC(O)c1ccco1 (stereo not given)	-51	22	0	40*	-57
CCOC(=O)C1=C(O)/C(=C/c2ccc(-c3ccccc3C(=O)O)o2)SC1=Nc1ccc(C)cc1	-98	4	-35	1	-19
CSC1=NSC2=NC(=O)/C(=C\c3coc4ccccc4c3=O)C(=N)N12	-360	12	-75	193*	-143
Cc1ccc(OCCCC(=O)NC2CCCCC2)cc1	8	0	-4	38*	-3
Cc1ccnc(SCC(=O)c2cc3ccccc3o2)n1	3	74*	2	0	-1
O=C(NCCCO)c1ccc2nc(-c3ccco3)c(-c3ccco3)nc2c1	-3	68*	-2	0	10
COc1ccc(/C=C2\SC(=S)N(CC(=O)N3CCN(C)CC3)C2=O)cc1	-4	nt	nt	nt	nt
COc1ccc2nc(C)cc(NCc3ccc(F)cc3)c2c1	-225	-25	-140	69*	-79
COc1cccc(-n2cc(C(=O)NCCCOC(C)C)c3ccccc3c2=O)c1	-6	120*	-6	-2	4
NS(=O)(=O)c1ccc(CNC(=O)c2ccc(NS(=O)(=O)c3cccs3)cc2)cc1	0	0	0	-3	-11
O=C(O)Cc1c[nH]c2cccc(O)c12	-3	102*	-7	-8	15
CCN(CC)c1ccc2cc(C=O)c(=O)oc2c1	-403	-5	-176	425*	-425
CN1CCc2c(sc(/N=C/c3cccs3)c2C(N)=O)C1	-71	6	-15	31*	-16
COc1ccc(-n2c(O)c(/C=N/NS(=O)(=O)c3cccc([N+](=O)[O-])c3)c3ccccc3c2=O)cc1OC	-110	-59	-218	33*	-43
CC(=O)n1c(C=Nc2ccc(Cl)cc2)c(O)c2ccccc21	-8	3	7	38*	-1
O=C(O)Cc1c[nH]c2ccccc12	-5	-1	4	-1	-5
CN1CCN(/N=C/c2ccc(N(c3ccccc3)c3ccccc3)cc2)CC1	-4	1	-6	-5	6
C=CC[C@H](CC(=O)NCCO)C(=O)NC[C@@H](OC(=O)[C@@H](CC=C)CC(=O)OC(C)(C)C)c1ccccc1	0	1	-2	9	7
CN(C)c1ccc(/C=C/C(=O)c2cccc(Br)c2)cc1	-396	-4	-38	135*	-306
CC(=O)Nc1c(NC(C)(C)C)c2ccccc2oc1=O	0	-1	4	3	0
SMILES	E coli Lon inh	LANA DNA inh	Keap1-Nrf2 PPI	RTF Ca sens act	RTF Ca sens inh
CN1/C(=C/C=C(C#N)C#N)C(C)(C)c2ccccc21	-1	150*	-226	1	-4
O=C1NC[C@@H](CCCCN2C[C@H](Cc3ccc(O)cc3)N(CCc3ccc(O)cc3)C(=O)C2=O)N(CC2CCCCC2)C1=O	-9	nt	nt	nt	nt
Cc1nc2ccccc2c(=O)n1CCc1ccccc1	5	-2	-1	-4	-7
Nn1c(SCC(=O)Nc2cccnc2Cl)nnc1-c1ccccc1	-4	3	-4	-5	-5
O=C(NCc1ccccn1)[C@@H]1CCCN1C(=O)[C@@H]1CCCN1C(=O)c1ccc(Cl)cc1	8	nt	nt	nt	nt
CCOC(=O)COc1c(/C=N\O)cc(Cl)cc1OC	-10	4	-2	-1	-3
COCCCNc1c2c3c(cccc3[nH]c1=O)C(=O)c1ccccc1-2	-38	184*	167*	+	i
COc1c(Cl)cc(C(=O)NN)cc1Cl	5	0	-5	8	-13
O=C(OCCN1C(=O)c2cccc3c(N4CCOCC4)ccc(c23)C1=O)c1ccccc1Cl	-192	48	55*	112*	-95
COC(=O)c1ccccc1-c1c2ccc(=N)cc-2oc2cc(N)ccc12	nt	nt	+	+	nt
CC(NC(=O)CN1CCC(C(N)=O)CC1)c1ccccc1 (stereo not given)	-7	1	-8	48*	-3
C=CCn1cccc(C(=O)Nc2ccc(OC)c(OC)c2)c1=O	-5	0	3	nt	nt
CCN(CC)C(=O)c1ccc(/C=C/c2c[nH]c3ccccc23)[n+](C)c1	i	-43	-181	140*	-143
COc1ccc(OC)c(/C=C/c2nc3ccccc3[nH]c2=O)c1	4	7	2	72*	-103
CN1CCS/C1=C/C=C1/SC(=S)N(Cc2ccccc2)C1=O	i	-2	-22	96*	-119
COc1ccccc1NC(=O)CCN1C(=O)C2C3CCC(C3)C2C1=O (stereo not given)	-3	0	-1	3	-3
COc1ccc(OCCN2CCC(C(=O)NC(c3ccc(OC)cc3)c3ccccn3)CC2)cc1 (stereo not given)	-2	nt	nt	nt	nt
C[C@H](CO)N1C[C@H](C)[C@@H](CN(C)S(=O)(=O)c2cccc(F)c2)OCc2cnnn2CCCC1=O	7	nt	nt	nt	nt
CN(C)c1ccc(/C=C(\C#N)C(=O)Nc2nc3c(s2)CCN(Cc2ccccc2)C3)cc1	i	-1	2	83*	-67
O=S(=O)(O)c1cc(O)c2c(O)c(N=Nc3cc(Cl)ccc3O)c(S(=O)(=O)O)cc2c1	45*	50	0	-11	27*
CCN(CC)c1ccc2cc(-c3nnc(-c4ccncc4)o3)c(=O)oc2c1	i	-6	-101	163*	-200
CCSc1nc(N2CCOCC2)c2c(c1C#N)CC(C)(C)N(C)C2	-15	-2	2	-7	2
NS(=O)(=O)c1ccc(CCNC(=O)COC(=O)C2CCC2)cc1	0	1	-1	3	-7
C=CCn1c(=O)/c(=C/c2cc(OC)c(OC)c(OC)c2)s/c1=C(/C#N)c1nc2ccccc2n1C	1	29	30*	37*	1
CN(Cc1cn(Cc2ccc(F)cc2)nn1)C1CN(Cc2cn(Cc3ccc(F)cc3)nn2)S(=O)(=O)C1 (stereo not given)	-1	nt	nt	nt	nt
Cn1cc(/C=C/c2cc[n+](C)cc2)c2cc(F)ccc21	-318	-14	-192	317*	-383
O=c1[nH]ncc2c3ccccc3n(Cc3cccc(Cl)c3)c12	-122	2	-13	56*	-54
N#CC1=C(N)SC(N)=C(C#N)C1CCc1ccccc1	-298	-5	-21	39*	-55
COc1ccc(Cl)cc1NC(=O)CN(C)C(=O)c1ccc(-n2nc(C)cc2C)cc1	-10	1	1	2	3
